NR2F2 inh: NR2F2 transcriptional activity inhibitors, primary screen, cell-based, luciferase reporter, HEK293T, luminescence | HEK293T NGFI-A luciferase reporter | AID 686940, 2013 | actives 0.7% (n = 370,000) | inhibition, % at 8.6 µM | COUP transcription factor 2 (Homo sapiens), P24468;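 active means inhibition above a per-plate cutoff, mean inhibition of test wells between control levels plus 3 SD, cut at about 38% in these data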;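 further: cells cotransfected with COUP-TFII expression vector driving the NGFI-A reporter; 0% = median of COUP-TF2 test wells and 100% = reporter-only cells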
Target sequence (P24468 whole entry, looked up): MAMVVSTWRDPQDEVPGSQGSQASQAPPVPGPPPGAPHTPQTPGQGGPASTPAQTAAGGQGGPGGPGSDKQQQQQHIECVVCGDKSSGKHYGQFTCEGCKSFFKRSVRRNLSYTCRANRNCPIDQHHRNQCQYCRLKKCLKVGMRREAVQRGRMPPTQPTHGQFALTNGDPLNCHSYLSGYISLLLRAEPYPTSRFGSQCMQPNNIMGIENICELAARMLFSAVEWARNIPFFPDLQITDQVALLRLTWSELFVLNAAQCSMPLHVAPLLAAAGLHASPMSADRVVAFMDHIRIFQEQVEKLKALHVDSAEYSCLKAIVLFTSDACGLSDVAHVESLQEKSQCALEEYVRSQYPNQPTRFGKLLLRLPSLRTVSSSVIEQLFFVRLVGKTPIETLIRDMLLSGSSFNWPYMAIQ
GalR3 antag: GalR3 antagonists in HEK293 cells, primary screen, cell-based, fluorescence readout; HEK293 GalR3-CNG cAMP membrane potential fluorescence; galR3 body fused to GalR1 C-terminus; inhibition, % at 3 µM; actives 0.44% (n = 360,000); AID 651719, 2012;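 active means inhibition above the screen-wide average plus 3 SD, cut at about 13% in these data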;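 further: forskolin and galanin both at EC90 stimulate the cells; cAMP rise reported by CNG channel membrane potential dye signal; 0% = forskolin plus galanin with DMSO and 100% = forskolin alone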
Cardio protect: cardioprotection against H2O2-induced cell death, primary screen, uHTS, H9c2 cells, ATPLite luminescence; protection from H2O2 cell death, % at 20 µM; AID 588492, 2011; H9c2 cardiomyocytes, H2O2 injury protection, 2 h; actives 0.63% (n = 360,000);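 active means compounds giving at least 50% protection of heart cells from peroxide-induced death in the single-dose screen, raw or plate-pattern-corrected value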;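 further: 0% = DMSO wells with peroxide and 100% = DMSO wells without peroxide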
GAA850 FXN act: FXN promoter activators, primary screen, cell-based, luciferase luminescence, HEK293 lucGAA850. activation, % at 6 µM. HEK293 lucGAA850 FXN promoter luciferase reporter, 24 h; percent of 10 µM SAHA response. actives 0.56% (n = 360,000);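 active means activation above the average of all compounds screened plus 3 SD, cutoff fixed separately per campaign, cut at about 7.5% in these data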;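 further: 0% = DMSO wells and 100% = 10 µM SAHA wells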
Gli-Sufu antag: Gli-Sufu pathway antagonists, primary screen, luciferase luminescence, Sufu-KO-LIGHT cells, uHTS | Sufu-KO-LIGHT fibroblasts, Gli luciferase reporter luminescence | inhibition, % at 5 µM | actives 0.74% (n = 340,000) | AID 588413, 2011;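 active means inhibition above about 55%, limit read from the data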;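 further: 0% = DMSO-treated cells and 100% = wells with medium but no cells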
SMARCA2 activ: SMARCA2 (BRM) function activators, primary screen, cell-based, luminescence, high throughput. AID 652017, 2013. MG213 cells, MMTV-luciferase reporter, dexamethasone, overnight. actives 1% (n = 370,000). activation, % at 9.1 µM; in the data active means activation above about 7.8%;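 further: 0% = vehicle wells and 100% = reference activator wells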
GAA30 FXN cntr: GAA30 FXN promoter activators, confirmation, counter-screen for GAA850 frataxin promoter activator project, cell-based, luminescence, HEK293, lucGAA30, triplicate | shares compounds with GAA850 FXN act | HEK293 lucGAA30 FXN promoter luciferase, 24 h; DMSO = 0%, 5 µM ipriflavone = 100% | activation, % at 6 µM | actives 66% (n = 1,900) | AID 588350, 2011;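 active means mean activation above the mean of solvent-only control wells plus 3 SD, cut at about 22% in these data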;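 further: counterscreen of GAA850 promoter hits where activity marks nonselective or luminescence artifacts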
FXN GAA850 conf: FXN GAA850 promoter activators in reporter cells, confirmation, cell-based, luminescence, HEK293 lucGAA850, triplicate. shares compounds with GAA850 FXN act. HEK293 lucGAA850 FXN promoter luciferase reporter, 24 h; 100% = activation by SAHA. activation, % at 6 µM. actives 86% (n = 1,900). AID 588351, 2011;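 active means mean activation above a set limit taken from the primary screen, cut at about 8% in these data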;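 further: 0% = DMSO wells and 100% = 10 µM SAHA wells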
* marks the source's active call; other numbers are inactive results; / = not tested or not shown. Sampled rows, rich in hits. Any-hit rate of the full collection: about 3.4%.

SMILES	NR2F2 inh	GalR3 antag	Cardio protect	GAA850 FXN act	Gli-Sufu antag	SMARCA2 activ	GAA30 FXN cntr	FXN GAA850 conf
COc1cc(NC(=O)c2ccc(C)cc2)c(OC)cc1NC(=O)CN1CCCCC1	11	-2	8	2	-5	-2	/	/
CC(/C=C/c1ccccc1)=N/NC(=O)Cn1nnc(N)n1	5	1	-3	2	-2	-1	/	/
CCN(C[C@H]1N[C@@](CC)(C(=O)OC)[C@H]2C(=O)N(Cc3ccccc3)C(=O)[C@@H]12)C(=O)Nc1ccc(C(F)(F)F)cc1	-5	-6	-12	8.4*	9	-3	27*	14*
CC(C)C[C@@]12C(=O)N(c3cccc(F)c3)C(=O)N1[C@H](c1ccc(Br)cc1)[C@@H]1C(=O)N(C(C)(C)C)C(=O)[C@@H]12	-14	-5	-11	17*	2	2	29*	18*
Cc1ccc(CN2CCCCC(NC(=O)Nc3ccccc3)C2=O)cc1 (stereo not drawn)	26	/	/	/	/	-2	/	/
CN(C)Cc1ccc(-c2nc3cccc4c3n2CCNC4=O)cc1	24	0	53*	7.8*	-1	1	25*	50*
CC(C)Oc1ccc(S(=O)(=O)N2CCCCCC2)c2ccccc12	15	/	/	/	/	0	/	/
Cc1nn2c(nc(N3CCCCC3)c3ccccc32)c1C=O	-9	4	3	9.5*	-1	4	-3	12*
COc1cc(C(C(=O)NC2CCCC2)N(Cc2ccco2)C(=O)c2snc(C(N)=O)c2N)cc(OC)c1OC (stereo not drawn)	10	-8	10	2	-4	-1	/	/
CCOC(=O)[C@]12CCC=C1N(Cc1ccc(Cl)cc1Cl)C(=O)[C@H](CC(=O)N1CCN(C(=O)c3ccco3)CC1)C2	28	-4	/	/	/	-4	/	/
CC[C@@]12C(=O)N(c3ccc(OC)cc3)C(=O)N1[C@H](c1ccc(Cl)cc1)[C@@H]1C(=O)N(C3CCCCC3)C(=O)[C@@H]12	9	-13	-4	10*	-1	0	30*	7
C[n+]1cn(Cc2ccc(C#N)cc2)c2ccccc21	6	-5	1	-1	8	-1	/	/
Cc1cc(CN(C)C(=O)CC2C(=O)NCCN2Cc2ccc(-c3ccccc3)cc2)on1 (stereo not drawn)	0	2	-3	-3	23	0	/	/
O=C(CCCCn1ccc(=O)[nH]c1=O)Nc1ccc(O)c(C(=O)O)c1	-10	-6	7	-1	5	3	/	/
C=CCN=c1scc(C)n1/N=C/c1ccc(O)c(O)c1	-32	6	65*	10*	40	-1	63*	28*
Cc1noc(C)c1C(C)C1=CCCCC1 (stereo not drawn)	-8	/	/	/	/	1	/	/
COc1ccccc1-c1ccc2c(c1)C(C)(Cc1ccc(Cl)c(Cl)c1)C(=O)N2 (stereo not drawn)	17	-5	-8	17*	/	-5	29*	11*
O=C(C=Cc1ccccc1)c1c[nH]c2ccccc2c1=O	-67	-7	-4	-5	-8	5	/	/
O=C(NCc1ccco1)c1ccc(Cn2c(=O)c3sccc3n(Cc3cccc(F)c3)c2=O)cc1	-13	-1	1	18*	10	-1	25*	13*
CC(C)Cn1c(=O)[nH]c(=O)c2c(C(F)(F)F)cc(-c3ccccc3)nc21	-9	2	-1	7.7*	16	0	-4	16*
O=c1c2ccccc2[nH]c2ccc(O)cc12	-13	-2	3	8.2*	-27	0	39*	18*
c1ccc(-n2cnnc2SCc2nc3ccccc3s2)cc1	-48	-1	-3	7.8*	3	4	94*	26*
CC(C)N1CCc2c(sc(NC(=O)c3cc(-c4cccs4)nc4ccccc34)c2C(N)=O)C1	/	/	-29	-4	43	/	/	/
CCOC(=O)c1sc(Nc2nc3c(F)cccc3s2)cc1C	-32	2	-8	11*	-14	-1	106*	42*
Cc1ccn2cc(-c3ccc(O)c(O)c3)nc2c1	-25	-8	-5	11*	-24	0	127*	48*
SMILES	NR2F2 inh	GalR3 antag	Cardio protect	GAA850 FXN act	Gli-Sufu antag	SMARCA2 activ	GAA30 FXN cntr	FXN GAA850 conf
CC(C)(C)N1Cc2nnn(Cc3ccccc3)c2-c2ccccc2S1(=O)=O	0	/	/	/	/	-4	/	/
Nc1cccn2c(-c3ccc(Cl)c(Cl)c3)cnc12	-32	-8	-20	12*	-99	6	111*	43*
Cc1ccc(C(=O)C2(C)C3c4cc(Br)ccc4OC(=O)C32C(=O)c2ccco2)cc1 (stereo not drawn)	-4	-4	-6	1	6	3	/	/
CSC1=C(C#N)C(c2ccccc2C)C(C#N)=C(N)N1 (stereo not drawn)	-3	-7	3	11*	-10	1	25*	15*
O=S(=O)(c1cccs1)N1CCN(c2ccccc2F)CC1	-11	-8	-4	7.7*	-9	0	12	7
CCOC(=O)c1c(C)[nH]c(C)c1S(=O)(=O)NCCc1sccc1C	13	-5	-3	2	3	-3	/	/
CCN1C(=O)[C@H]2[C@@H](c3ccc(C)cc3)N3C(=O)N(c4cccc(Cl)c4)C(=O)[C@@]3(CC(C)C)[C@H]2C1=O	-4	-5	4	17*	3	0	26*	12*
CN(c1ccccc1)c1nc2ccsc2c(=O)s1	-30	-5	-4	7.7*	-87	7	94*	36*
O=c1oc2ccccc2cc1-c1nc2ccccc2o1	-47	-8	-6	8.4*	-15	1	122*	37*
CC1=CC(C)(C)Nc2ccc(OC(=O)CCN3C(=O)c4ccccc4C3=O)cc21	-6	-2	-16	11*	10	-6	-16	23*
O=[N+]([O-])c1cccc(OC[C@@H](O)CN2CCC(C(O)(c3ccccc3)c3ccccc3)CC2)c1	-19	/	/	/	/	-3	/	/
CC(C)(C)NC(=O)CSc1nc2cc(S(=O)(=O)N3CCCCC3)ccc2o1	7	-7	-2	0	-1	-2	/	/
